We go through twelve compounds from PubChem BioAssay.

Active and inactive are the calls of the source.

Experiment [1] can be described thus: small molecules captured by biotinylated probe aFSTL3 – biochemical, small-molecule microarray, fluorescence 635/667, stem cell growth factor project, primary screen (AID 1064).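 Further: measures binding of the biotinylated anti-FSTL3 antibody to printed compounds.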 As to conditions: higher = more signal.
A short description of experiment [2]: binders from COS7 lysate, DM2A8 probe, primary screen, torsin A project, cell lysate, small-molecule microarray, fluorescence 635/667 (AID 1065). The conditions noted are these: higher = more signal, COS7 lysate expressing mutant human TOR1A.
Experiment [3] in a line: small molecules captured by biotinylated probe aFGF2 – biochemical, small-molecule microarray, fluorescence 635/667, stem cell growth factor project, primary screen (AID 1067).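 Further: measures binding of biotinylated aFGF2 protein to printed compounds on slides; z-score merges feature fluorescence and signal-to-noise across triplicate slides.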 The conditions noted are these: higher = more signal.
Experiment [4] can be described thus: small molecules captured by biotinylated probe aFGF10 – biochemical, small-molecule microarray, fluorescence 635/667, stem cell growth factor project, primary screen (AID 1071).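 Further: score merges 667 nm spot intensity and signal to noise from triplicate slides.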 As to conditions: higher = more signal.
Experiment [5] has as its target Neurogenic locus notch homolog protein 2 (Homo sapiens) (UniProt Q04721). Description: small molecules binding Notch2 protein – biochemical, small-molecule microarray, 635 nm fluorescence, stem cell growth factors, primary screen (AID 1073). The conditions noted are these: higher = more signal.
The target in experiment [6] is Pro-neuregulin-1, membrane-bound isoform (Homo sapiens) (UniProt Q02297). Description: small molecules binding neuregulin-1 protein – biochemical, small-molecule microarray, fluorescence 635/667, psychiatric disease protein project, primary screen (AID 1075).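 Further: score combines 667 nm spot fluorescence with signal to noise.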 As to conditions: NRG1 binding, 635 nm fluorescence, higher = more signal.
For experiment [7], the system named is Neuregulin-1 EGF-like domain. Put plainly: small molecules binding NRG1 EGF domain – biochemical, small-molecule microarray, 635 nm fluorescence, primary screen (AID 1081).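 Further: binding of the protein to compounds printed on small-molecule microarray slides.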 As to conditions: higher = more signal.
The nature of experiment [8]: FRG1 expression reporter modulators in myotubes – cell-based, C2C12 myotubes, firefly/Renilla luciferase, luminescence, FRG1 inhibition for FSHD, primary screen (AID 1084). As to conditions: FRG1 promoter luciferase, higher = more signal, called active from +8 up or from −8 down.
Experiment [9] can be described thus: small molecules captured by biotinylated probe aFST – biochemical, small-molecule microarray, fluorescence 635/667, stem cell growth factor project, primary screen (AID 1086).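 Further: score merges 667 nm fluorescence with signal-to-noise of each printed compound spot.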 The conditions noted are these: higher = more signal.
Experiment [10] is described as follows: binders of probe aHhip on microarray, primary screen, stem cell growth factor project, biochemical, small-molecule microarray, fluorescence 635/667 (AID 1087).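 Further: score merges spot fluorescence at 667nm with spot signal to noise ratio.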 As to conditions: higher = more signal.

Chain of Pro-neuregulin-1, membrane-bound isoform (Homo sapiens) (Q02297 whole entry, looked up, the tested form may be a part, canonical isoform): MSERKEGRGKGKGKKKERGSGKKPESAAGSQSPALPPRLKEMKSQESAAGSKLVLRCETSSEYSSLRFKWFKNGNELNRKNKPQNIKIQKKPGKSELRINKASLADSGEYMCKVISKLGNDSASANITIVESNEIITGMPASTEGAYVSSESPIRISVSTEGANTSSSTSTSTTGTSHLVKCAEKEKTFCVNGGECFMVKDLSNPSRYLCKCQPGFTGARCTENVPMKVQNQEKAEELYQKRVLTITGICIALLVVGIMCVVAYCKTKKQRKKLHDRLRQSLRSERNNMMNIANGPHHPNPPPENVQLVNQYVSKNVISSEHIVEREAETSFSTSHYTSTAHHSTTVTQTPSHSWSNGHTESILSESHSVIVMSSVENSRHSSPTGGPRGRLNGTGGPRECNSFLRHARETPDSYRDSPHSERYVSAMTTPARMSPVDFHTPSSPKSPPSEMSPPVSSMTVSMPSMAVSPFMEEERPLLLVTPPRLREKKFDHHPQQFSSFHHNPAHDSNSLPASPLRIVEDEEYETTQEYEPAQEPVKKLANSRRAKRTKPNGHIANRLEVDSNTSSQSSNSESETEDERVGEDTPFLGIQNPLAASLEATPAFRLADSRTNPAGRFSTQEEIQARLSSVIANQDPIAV
Chain of Neurogenic locus notch homolog protein 2 (Homo sapiens) (Q04721 whole entry, looked up, canonical isoform): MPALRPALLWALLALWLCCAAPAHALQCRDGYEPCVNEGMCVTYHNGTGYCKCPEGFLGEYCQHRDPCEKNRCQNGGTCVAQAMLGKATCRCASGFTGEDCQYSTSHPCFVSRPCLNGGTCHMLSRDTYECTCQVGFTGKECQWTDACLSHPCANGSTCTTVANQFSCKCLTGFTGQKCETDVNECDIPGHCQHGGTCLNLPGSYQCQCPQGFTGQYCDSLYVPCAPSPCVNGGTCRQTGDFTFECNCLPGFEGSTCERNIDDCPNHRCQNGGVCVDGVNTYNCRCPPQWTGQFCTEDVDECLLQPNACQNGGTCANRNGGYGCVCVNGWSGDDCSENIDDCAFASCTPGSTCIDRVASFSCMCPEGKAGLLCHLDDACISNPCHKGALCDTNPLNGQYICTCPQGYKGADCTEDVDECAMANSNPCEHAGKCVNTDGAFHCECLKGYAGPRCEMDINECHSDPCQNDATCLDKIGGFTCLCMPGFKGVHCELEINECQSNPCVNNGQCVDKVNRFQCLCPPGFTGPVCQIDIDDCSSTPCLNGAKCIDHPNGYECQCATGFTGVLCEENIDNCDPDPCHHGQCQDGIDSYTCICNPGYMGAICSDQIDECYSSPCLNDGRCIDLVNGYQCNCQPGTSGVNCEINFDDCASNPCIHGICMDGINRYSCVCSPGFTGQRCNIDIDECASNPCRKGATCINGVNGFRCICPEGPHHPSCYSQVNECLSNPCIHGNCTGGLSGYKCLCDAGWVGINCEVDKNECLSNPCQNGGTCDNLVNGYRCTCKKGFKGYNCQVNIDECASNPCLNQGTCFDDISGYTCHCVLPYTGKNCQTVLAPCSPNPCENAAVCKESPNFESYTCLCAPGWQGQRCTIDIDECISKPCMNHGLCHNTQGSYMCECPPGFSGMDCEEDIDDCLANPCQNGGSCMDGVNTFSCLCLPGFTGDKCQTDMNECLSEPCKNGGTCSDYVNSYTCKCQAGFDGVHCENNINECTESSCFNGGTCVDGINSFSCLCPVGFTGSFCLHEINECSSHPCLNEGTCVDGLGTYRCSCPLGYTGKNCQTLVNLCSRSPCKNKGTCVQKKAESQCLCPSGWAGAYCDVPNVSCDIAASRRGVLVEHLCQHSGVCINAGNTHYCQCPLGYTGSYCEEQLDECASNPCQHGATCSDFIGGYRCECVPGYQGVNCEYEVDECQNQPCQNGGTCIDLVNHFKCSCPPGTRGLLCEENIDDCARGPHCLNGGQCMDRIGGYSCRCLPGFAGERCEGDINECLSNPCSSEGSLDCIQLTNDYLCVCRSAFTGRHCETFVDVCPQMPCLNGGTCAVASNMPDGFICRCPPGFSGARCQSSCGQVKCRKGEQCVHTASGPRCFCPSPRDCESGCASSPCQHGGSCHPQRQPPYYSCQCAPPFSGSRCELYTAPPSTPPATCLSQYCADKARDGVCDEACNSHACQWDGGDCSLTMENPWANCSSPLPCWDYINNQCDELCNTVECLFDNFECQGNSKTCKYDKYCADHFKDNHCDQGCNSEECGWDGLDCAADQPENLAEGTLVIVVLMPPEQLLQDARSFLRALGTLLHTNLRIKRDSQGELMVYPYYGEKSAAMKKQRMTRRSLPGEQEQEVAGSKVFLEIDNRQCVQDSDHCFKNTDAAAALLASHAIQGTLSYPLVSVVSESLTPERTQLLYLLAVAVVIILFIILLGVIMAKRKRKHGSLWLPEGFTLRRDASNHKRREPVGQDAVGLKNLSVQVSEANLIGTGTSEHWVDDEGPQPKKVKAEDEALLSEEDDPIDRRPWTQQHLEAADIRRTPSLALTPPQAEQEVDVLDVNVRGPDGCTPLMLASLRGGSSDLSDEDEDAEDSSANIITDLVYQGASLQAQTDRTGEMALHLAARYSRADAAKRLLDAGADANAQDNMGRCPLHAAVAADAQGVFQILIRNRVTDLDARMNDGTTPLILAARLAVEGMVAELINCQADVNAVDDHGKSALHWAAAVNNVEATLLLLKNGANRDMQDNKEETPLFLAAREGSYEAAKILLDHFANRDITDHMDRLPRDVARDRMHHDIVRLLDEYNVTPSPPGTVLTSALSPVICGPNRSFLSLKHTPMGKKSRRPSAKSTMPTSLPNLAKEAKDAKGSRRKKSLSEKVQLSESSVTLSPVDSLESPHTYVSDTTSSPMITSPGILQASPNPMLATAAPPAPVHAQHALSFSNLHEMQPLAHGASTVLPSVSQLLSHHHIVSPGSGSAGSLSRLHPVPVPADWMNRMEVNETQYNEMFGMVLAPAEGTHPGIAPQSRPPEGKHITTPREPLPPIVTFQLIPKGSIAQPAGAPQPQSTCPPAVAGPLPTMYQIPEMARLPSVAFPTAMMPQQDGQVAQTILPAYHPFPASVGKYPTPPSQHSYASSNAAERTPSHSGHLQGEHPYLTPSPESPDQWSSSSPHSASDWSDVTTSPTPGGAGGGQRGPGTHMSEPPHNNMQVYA

As to `CC=CC1=C(CO)[C@H](O)[C@H]2O[C@H]2[C@@H]1O`, the composite z-score in [1] is -0.267; in experiment [2], 0.112; in experiment [3], -0.0425; in experiment [4], 0.192; in experiment [5] it was 0.486; in experiment [6] it was -0.356. The results for the composite z-score in experiment [7], in experiment [9] and in experiment [10] were 0.592, 0.133 and 0.154, respectively. Further, the z-score in experiment [8] was 0.746 (inactive).

On to `O=C1C=C[C@@H](O)[C@@H]2[C@@H]3C(=O)N(Cc4ccc5c(c4)OCO5)C(=O)[C@@H]3CC[C@@H]12`, for which the composite z-score in experiment [1] was -0.624; in [2], -0.0026; in experiment [3], -0.0925; in experiment [4] it was 0.28; in experiment [5], 0.628; in experiment [6], 0.199. Also, the composite z-score stood at 0.764 in [7], 0.233 in experiment [9] and 0.0722 in experiment [10]. Moreover, the z-score in [8] was 0.189 (inactive).

Turning to `CC(C)(C)N1C(=O)[C@H]2[C@H]3[C@H](O)[C@H](O)CC(=NNC(=O)OCc4ccccc4)[C@@H]3CC[C@H]2C1=O`, the composite z-score in experiment [1] was -0.387; in experiment [2], 0.376; in [3], -0.136; in experiment [4] it was 0.64; in experiment [5] it was 0.447; in experiment [6], -0.0123. In addition, the results for the composite z-score in experiment [7], in [9] and in experiment [10] were 0.254, 0.278 and -0.161, respectively. For the same compound, the z-score in experiment [8] was 0.674 (inactive).

Consider `C[C@@H]1C=CCC(=O)OC[C@H](C)C(=O)N[C@@H](Cc2ccccc2)C(=O)OC1`, for which the composite z-score in experiment [1] was -0.553; in experiment [2], 1.31; in experiment [3], -0.245; in experiment [4] it was 0.294; in [5], 0.443; in experiment [6] it was -0.302. Moreover, the composite z-score in experiment [7] was found to be 0.422; in experiment [9], 0.0347; in experiment [10], 0.605. Also, the z-score in experiment [8] was -0.514 (inactive).

Take `CCN1C(=O)[C@H]2[C@H]3[C@H](O)[C@H](O)CC(=NO[C@@H]4O[C@H](CO)[C@@H](O)[C@H](O)[C@H]4O)[C@H]3CC[C@H]2C1=O`: the composite z-score in [1] was -0.396; in [2] it was 1.06; in experiment [3], -0.138; in [4] it was 0.235; in experiment [5], 1; in experiment [6], 0.259. Moreover, the figures for the composite z-score in [7], in experiment [9] and in experiment [10] were 0.108, 0.293 and 0.0274, respectively. Moreover, the z-score in [8] was -1.07 (inactive).

In the case of `CO[C@H]1COC(=O)CC=C[C@H](C)[C@H](OC)COC(=O)[C@@H](C)NC(=O)CC=C[C@@H]1C`, the composite z-score is -0.57 in experiment [1]; 2.19 in experiment [2]; -0.246 in [3]; -0.225 in experiment [4]; -0.755 in [5]; -0.468 in experiment [6]. Also, the values for the composite z-score in [7], in experiment [9] and in [10] were 0.659, -0.39 and 0.172, respectively. The z-score in experiment [8] is 0.484 (inactive).

Regarding `CCOC(=O)[C@H](Cc1ccccc1)NC(=O)CCC1CC(OC(=O)NCc2cccc3ccccc23)CC2(CCCC(COC(=O)NCCc3ccc(Cl)cc3)O2)O1` (stereo not given in full), the composite z-score in experiment [1] was -0.487; in experiment [2] it was 0.0381; in experiment [3], -0.205; in experiment [4], 0.13; in [5], 0.597; in experiment [6], 0.108. Further, the composite z-score in [7] is 0.966; in experiment [9] it was -0.0328; in [10], -0.0645. Besides, in experiment [8], the z-score was 0.903 (inactive).

Turning to `CCN1C(C)=C(C(=O)OC)[C@@H](c2ccccc2)N2C(=O)[C@](O)(C(=O)OC)CC(C(C)=O)=C12`, the composite z-score in [1] is -0.619; in experiment [2], 0.159; in [3], -0.205; in [4], 0.372; in experiment [5], 0.505; in [6] it was -0.125. The composite z-score in experiment [7] is -0.254; in [9] it was 0.101; in experiment [10] it was -0.0618. In [8], the z-score was -1.11 (inactive).

In the case of `CO[C@@H]1COC(=O)[C@H](CCSC)NC(=O)CC=C[C@@H](C)COC(=O)[C@@H]2CCCN2C(=O)CC=C[C@H]1C`, the composite z-score in [1] is -0.313; in experiment [2], 2.62; in [3], -0.0659; in [4], 0.571; in [5], 0.84; in [6], -0.483. Besides, the composite z-score in experiment [7] was 0.926; in [9] it was 0.16; in [10], -0.0618. Further, in [8], the z-score is -0.813 (inactive).

Regarding `O=C(NN=C1C[C@@H](O)[C@@H](O)[C@@H]2[C@@H]3C(=O)N(Cc4ccccc4)C(=O)[C@@H]3CC[C@H]12)OCc1ccccc1`, the composite z-score in experiment [1] is -0.286; in [2], 0.897; in [3], -0.0996; in experiment [4], 0.378; in [5], 0.226; in experiment [6] it was -0.153. Also, the composite z-score in experiment [7] was -0.15; in [9], 0.122; in [10] it was 0.0373. Also, in experiment [8], the z-score is 0.157 (inactive).

In the case of `CO[C@H]1COC(=O)CCC[C@H](C)[C@@H](OC)COC(=O)CC=C[C@@H]1C`, the composite z-score was -0.673 in experiment [1]; 0.929 in experiment [2]; -0.122 in [3]; 0.227 in [4]; 0.0458 in experiment [5]; -0.21 in experiment [6]. Moreover, the composite z-score was -0.179 in experiment [7], -0.106 in experiment [9] and -0.0237 in [10]. In addition, the z-score in experiment [8] was -0.0314 (inactive).

With `CCOC(=O)[C@H](CC(C)C)NC(=O)CCC1CC(OC(=O)NCc2ccc3c(c2)OCO3)CC2(CCCC(COC(=O)NCCOC)O2)O1` (stereo not given in full), the composite z-score in experiment [1] was -0.412; in experiment [2] it was -0.224; in experiment [3] it was -0.0785; in experiment [4], 0.197; in [5] it was 0.805; in experiment [6], -0.0383. Also, the composite z-score in experiment [7] came to 1.07; in experiment [9] it was 0.0301; in experiment [10], 0.0826. In addition, the z-score in experiment [8] is 0.619 (inactive).
